Data from PubChem BioAssay.
A number with no mark means an inactive call. For some assays here: Entries with a potency or affinity are not part of this list. Calls of active or inactive are those of the source. Unless noted, no rule for the calls is given here.

Legend:
[1] = antimalarial activity against Dd2 strain (AID 2302;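 active = growth inhibition above 50% at the single 2 µM test dose, taken to imply half-maximal potency below 2 µM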;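 also: 0% = DMSO untreated growth and 100% = chloroquine plus artemisinin killed control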); conditions: P. falciparum Dd2 in RBCs, LDH growth readout, 72 h; at 2 µM; stronger effect = higher value
[2] = human hepatoma cell viability loss – ATP luminescence, cytotoxicity control for P. falciparum antimalarial project, primary screen (AID 2303;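 active = inhibition above 50%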;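 also: 0% = DMSO wells and 100% = digitonin-killed cells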); conditions: HepG2 viability, 24-48 h, at 10 µM, stronger effect = higher value
[3] = target: L-lactate dehydrogenase (Plasmodium falciparum (isolate CDC / Honduras)) (UniProt Q27743); test: PfLDH activity inhibition – cell lysate, 3D7 strain, counter-screen for P. falciparum growth inhibition project (AID 2304);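 also: 0% = vehicle and 100% = reference inhibitor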; conditions: P. falciparum 3D7 crude extract, LDH APAD/NBT absorbance; at 2 µM; stronger effect = higher value
[4] = inhibition of 3D7 malaria parasite growth – strain 3D7 (AID 2306);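 also: 0% = DMSO wells and 100% = chloroquine plus artemisinin control wells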; conditions: P. falciparum 3D7 erythrocytic growth, LDH absorbance, 72 h; at 2 µM; stronger effect = higher value
[5] = target: Calcium-dependent protein kinase 1 (Plasmodium falciparum (isolate 3D7)) (UniProt P62344); test: PfCDPK1 kinase inhibitors, biochemical, TCAMS library (AID 1159585; cut-off not given, nearly all actives have IC50 up to about 0.98 µM;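 also: inhibitors leave more ATP so luminescence rises with inhibition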); conditions: recombinant PfCDPK1, Kinase-Glo ATP depletion luminescence
[6] = target: Plasmodium falciparum protein kinase 6 (PK6, PF3D7_1337100) (UniProt Q8IDW1); test: PfPK6 kinase inhibitors, biochemical, TCAMS library (AID 1159586); conditions: recombinant PfPK6, Kinase-Glo ATP depletion luminescence
[7] = target: Protein kinase 7 (PK7), Plasmodium falciparum 3D7 (PF3D7_0213400) (UniProt Q7YTF7); test: inhibition of Plasmodium PK7 catalytic activity – biochemical, TCAMS antimalarial set, Kinase-Glo luminescence (AID 1159587); conditions: recombinant PfPK7, Kinase-Glo ATP depletion luminescence
[8] = target: Calcium-dependent protein kinase 4 (Plasmodium falciparum (isolate 3D7)) (UniProt Q8IBS5); test: PfCDPK4 kinase inhibitors, biochemical, TCAMS library (AID 1159588; cut-off not given, nearly all actives have IC50 up to about 0.91 µM); conditions: recombinant PfCDPK4, Kinase-Glo ATP depletion luminescence
Sequence of Calcium-dependent protein kinase 4 (Plasmodium falciparum (isolate 3D7)) (Q8IBS5 whole entry, looked up): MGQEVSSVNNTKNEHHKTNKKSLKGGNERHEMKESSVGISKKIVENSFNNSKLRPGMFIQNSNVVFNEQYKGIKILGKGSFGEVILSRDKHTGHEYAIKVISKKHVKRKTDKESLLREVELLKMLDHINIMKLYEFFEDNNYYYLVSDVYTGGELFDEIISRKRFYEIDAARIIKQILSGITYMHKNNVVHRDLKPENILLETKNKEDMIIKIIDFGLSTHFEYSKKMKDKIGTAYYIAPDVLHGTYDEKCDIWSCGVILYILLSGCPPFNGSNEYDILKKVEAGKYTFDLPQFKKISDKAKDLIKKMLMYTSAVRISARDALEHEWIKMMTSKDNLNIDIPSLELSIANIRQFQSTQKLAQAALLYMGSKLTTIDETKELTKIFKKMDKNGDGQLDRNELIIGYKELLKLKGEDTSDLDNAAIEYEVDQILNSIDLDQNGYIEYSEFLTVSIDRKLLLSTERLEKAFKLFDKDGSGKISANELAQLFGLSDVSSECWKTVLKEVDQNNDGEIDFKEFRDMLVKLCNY

Sequence of Calcium-dependent protein kinase 1 (Plasmodium falciparum (isolate 3D7)) (P62344 whole entry, looked up): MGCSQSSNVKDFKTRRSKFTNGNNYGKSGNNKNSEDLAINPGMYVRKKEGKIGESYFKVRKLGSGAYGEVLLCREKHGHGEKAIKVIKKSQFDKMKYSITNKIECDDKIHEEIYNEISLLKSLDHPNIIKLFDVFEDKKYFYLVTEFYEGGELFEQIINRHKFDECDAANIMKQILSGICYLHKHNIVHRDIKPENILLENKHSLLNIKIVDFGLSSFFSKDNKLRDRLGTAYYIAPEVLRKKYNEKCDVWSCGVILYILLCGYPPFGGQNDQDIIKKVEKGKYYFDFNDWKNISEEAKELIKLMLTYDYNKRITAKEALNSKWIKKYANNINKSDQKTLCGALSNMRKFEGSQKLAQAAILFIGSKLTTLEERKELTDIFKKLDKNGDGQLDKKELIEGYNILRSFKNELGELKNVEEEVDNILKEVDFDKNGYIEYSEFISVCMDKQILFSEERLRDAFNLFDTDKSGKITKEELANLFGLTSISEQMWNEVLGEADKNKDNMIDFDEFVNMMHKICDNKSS
Sequence of Plasmodium falciparum protein kinase 6 (PK6, PF3D7_1337100) (Q8IDW1 1-305): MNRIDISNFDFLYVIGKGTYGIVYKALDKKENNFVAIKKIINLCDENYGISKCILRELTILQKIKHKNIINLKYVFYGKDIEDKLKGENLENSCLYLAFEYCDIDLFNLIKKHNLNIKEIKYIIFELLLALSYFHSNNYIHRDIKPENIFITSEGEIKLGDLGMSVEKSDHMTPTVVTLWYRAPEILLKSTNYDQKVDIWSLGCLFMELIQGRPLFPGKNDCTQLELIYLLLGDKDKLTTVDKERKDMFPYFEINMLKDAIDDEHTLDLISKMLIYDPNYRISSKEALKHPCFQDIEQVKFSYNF
Sequence of Protein kinase 7 (PK7), Plasmodium falciparum 3D7 (PF3D7_0213400) (Q7YTF7 1-343): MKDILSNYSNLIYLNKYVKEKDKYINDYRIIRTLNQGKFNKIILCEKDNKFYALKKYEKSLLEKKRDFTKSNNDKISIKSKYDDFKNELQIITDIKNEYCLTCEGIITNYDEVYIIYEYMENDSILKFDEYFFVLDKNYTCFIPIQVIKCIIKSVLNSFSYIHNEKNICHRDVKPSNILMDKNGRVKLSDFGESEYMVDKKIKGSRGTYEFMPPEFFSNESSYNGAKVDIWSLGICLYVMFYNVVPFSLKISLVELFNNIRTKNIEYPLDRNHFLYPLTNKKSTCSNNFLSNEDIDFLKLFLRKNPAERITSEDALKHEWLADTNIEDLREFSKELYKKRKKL
Sequence of L-lactate dehydrogenase (Plasmodium falciparum (isolate CDC / Honduras)) (Q27743 whole entry, looked up): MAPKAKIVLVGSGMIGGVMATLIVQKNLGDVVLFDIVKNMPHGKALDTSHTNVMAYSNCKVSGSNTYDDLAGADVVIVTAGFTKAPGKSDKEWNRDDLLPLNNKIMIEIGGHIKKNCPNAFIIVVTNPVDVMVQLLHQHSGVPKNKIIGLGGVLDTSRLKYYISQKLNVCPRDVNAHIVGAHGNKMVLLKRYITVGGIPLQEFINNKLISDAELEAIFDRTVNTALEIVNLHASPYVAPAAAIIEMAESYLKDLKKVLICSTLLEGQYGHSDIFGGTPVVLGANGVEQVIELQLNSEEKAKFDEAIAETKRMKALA

Structure (SMILES) | growth inhibition [1] | inhibition [2] [%] | inhibition [3] [%] | growth inhibition [4] | outcome [5] | outcome [6] | outcome [7] | outcome [8]
Cc1cc(NC(=O)Nc2ccc(C(C)C)cc2)c2ccccc2n1 | 16% | 7 | -1 | 99% (active) | inactive | inactive | inactive | inactive
Clc1ccc(OCc2ccccc2)c(Cc2ccc(-c3nc4ccncc4[nH]3)o2)c1 | 6% | 2 | -2 | 99% (active) | inactive | inactive | inactive | inactive
CS(=O)(=O)N1CC2(CCN(CCC(NC(=O)/C=C/c3ccccc3)c3ccc(Cl)c(Cl)c3)CC2)c2ccccc21 (configuration not stated) | 55% (active) | 18 | 2 | 97% (active) | inactive | inactive | inactive | inactive
CS(=O)(=O)c1ccc(CCNCc2ccc(-c3ccc(CN(C(=O)C4CC(=O)c5ccccc54)C4CCN(Cc5ccccc5)CC4)cc3)nc2)cc1 (configuration not stated) | 49% | 9 | 9 | 100% (active) | inactive | inactive | inactive | inactive
